Experimental data as given in PubChem BioAssay (NCATS).
Inconclusive results are not listed. A call without a number means that no potency is given here. Active and inactive are the calls of the source. The call rests on the fitted dose curve; in most records, active means well fitted cell-killing curve with a large enough effect; inconclusive means small, poorly fitted or top-dose-only effect; inactive means flat fitted curve, though single readings scatter.
Potency means the concentration at half of the fitted maximal effect.

Assay: Cell Viability - LYMP2-009 (AID 968); further: nearly all actives have a fitted effect of over 55% in size
Conditions: LYMP2-009 lymphoblastoid cell viability; series mostly up to 92.2 µM
From the text: NIH Chemical Genomics Center [NCGC]
NIH Molecular Libraries Screening Centers Network [MLSCN]
National Institutes of Environmental Health Sciences [NIEHS]
National Toxicology Program [NTP]
We have developed a 1536-well cell-based assay for quantitative high throughput screening (qHTS) against a number of cell lines to determine in vitro cytotoxicity of small molecules. This particular assay uses a human lymphoblastoid cell line (LYMP2-009) purchased from Coriell Institute for Medical Research.
NCGC Assay Protocol Summary:
The CellTiter-Glo luminescent cell viability assay (Promega) is a homogeneous method to measure the number of viable cells in culture. The end point readout of this assay is based on quantitation of intracellular ATP, an indicator of metabolic activity, using the luciferase reaction. Luciferase catalyzes the oxidation of beetle Luciferin to oxyluciferin and light in the presence of ATP. The luminescent signal is proportional to amount of ATP present.
Using the CellTiter-Glo luminescent cell viability assay, the amount of cellular ATP was measured in the lymphoblastoid cell line with complete culture medium following compound treatment for 24 hours. The assay was performed in opaque white Kalypsys 1536-well plates. In the screen, tetraoctylammonium bromide was used as positive control. Library compounds were measured for their ability to cause acute toxicity in the cell line, as reflected by a decrease in intracellular ATP levels, in a concentration-dependent manner. […] AC50 values were determined from concentration-response data modeled with the standard Hill equation.
qHTS protocol for CellTiter Glo lymphoblastoid cellular assay
[Step] [Parameter] [Value] [Description]
1. Reagent; 5 uL; 2500 lymphoblastoid cells/well
2. Time; 5 hr; 37 C incubation
4. Controls; 23 nL; Tetraoctylammonium bromide 6.4pM to 92 uM
5. Time; 24 hr; 37 C incubation
6. Reagent; 5 uL; CellTiter Glo reagent
7. Time; 30 min; Room Temperature
8. Detection; Luminescence; Viewlux plate reader
Keywords: cell viability, cytotoxicity, lymphoblastoid cell line, luminescence, NTPHTS, NTPHTS_NCGC, NIEHS, DSSTox, MLSMR, MLSCN, NIH Roadmap, qHTS, NCGC
In the case of `C[C@]12C[C@H](O)[C@H]3[C@@H](CCC4=CC(=O)CC[C@@]43C)[C@@H]1CC[C@@H]2C(=O)CO`, the Potency is reported as “inactive”. For `CCCCCCCCCCCCOS(=O)(=O)O`, the Potency was “inactive”. In the case of `CC1(C)[C@@H]2CC[C@@]1(C)C(=O)C2`, the Potency is reported as “inactive”. In the case of `O=C1c2c(O)cccc2Cc2cccc(O)c21`, the Potency is reported as “inactive”. With `O=C1O[C@H]([C@@H](O)CO)C(O)=C1O` the Potency was “inactive”. With `NCCNCCNCCN` the Potency was “inactive”. For `COc1ccccc1O`, the Potency was “inactive”. In the case of `CCCCOC(=O)c1ccc(O)cc1`, the Potency is reported as “inactive”. For `NCCNCCNCCNCCN`, the Potency was “inactive”. In the case of `CC12CCC(CC1)C(C)(C)O2`, the Potency is reported as “inactive”. For `[Cl][In]([Cl])[Cl]`, the Potency was “inactive”. For `NC(=O)c1ncn([C@@H]2O[C@H](CO)[C@@H](O)[C@H]2O)n1`, the Potency was “inactive”. In the case of `Cc1cc(CC(=O)O)n(C)c1C(=O)c1ccc(Cl)cc1`, the Potency is reported as “inactive”. With `Nc1ccc(S(=O)(=O)Nc2nccs2)cc1` the Potency was “inactive”. For `Oc1cccc(O)c1`, the Potency was “inactive”. For `Cc1cc2nc3c(=O)[nH]c(=O)nc-3n(C[C@H](O)[C@H](O)[C@H](O)CO)c2cc1C`, the Potency was “inactive”. In the case of `Cc1c(O)cccc1C(=O)N[C@@H](CSc1ccccc1)[C@H](O)CN1C[C@H]2CCCC[C@H]2C[C@H]1C(=O)NC(C)(C)C`, the Potency is reported as 50.1 µM (active).
